According to PubChem BioAssay AID1779 (Sanford-Burnham Center for Chemical Genomics, 2009):
The whole screen tested about 290,000 compounds, of which about 160 (0.055%) were called active. The sample as a whole holds a higher share of actives than the screen did. A number with no mark means an inactive call. No stated cut-off is given here; in the data, active means inhibition above about 50%; inactive means the rest.

Target: Tyrosine-protein phosphatase non-receptor type 22 (Homo sapiens) (UniProt Q9Y2R2)
Sequence (Q9Y2R2 whole entry, looked up): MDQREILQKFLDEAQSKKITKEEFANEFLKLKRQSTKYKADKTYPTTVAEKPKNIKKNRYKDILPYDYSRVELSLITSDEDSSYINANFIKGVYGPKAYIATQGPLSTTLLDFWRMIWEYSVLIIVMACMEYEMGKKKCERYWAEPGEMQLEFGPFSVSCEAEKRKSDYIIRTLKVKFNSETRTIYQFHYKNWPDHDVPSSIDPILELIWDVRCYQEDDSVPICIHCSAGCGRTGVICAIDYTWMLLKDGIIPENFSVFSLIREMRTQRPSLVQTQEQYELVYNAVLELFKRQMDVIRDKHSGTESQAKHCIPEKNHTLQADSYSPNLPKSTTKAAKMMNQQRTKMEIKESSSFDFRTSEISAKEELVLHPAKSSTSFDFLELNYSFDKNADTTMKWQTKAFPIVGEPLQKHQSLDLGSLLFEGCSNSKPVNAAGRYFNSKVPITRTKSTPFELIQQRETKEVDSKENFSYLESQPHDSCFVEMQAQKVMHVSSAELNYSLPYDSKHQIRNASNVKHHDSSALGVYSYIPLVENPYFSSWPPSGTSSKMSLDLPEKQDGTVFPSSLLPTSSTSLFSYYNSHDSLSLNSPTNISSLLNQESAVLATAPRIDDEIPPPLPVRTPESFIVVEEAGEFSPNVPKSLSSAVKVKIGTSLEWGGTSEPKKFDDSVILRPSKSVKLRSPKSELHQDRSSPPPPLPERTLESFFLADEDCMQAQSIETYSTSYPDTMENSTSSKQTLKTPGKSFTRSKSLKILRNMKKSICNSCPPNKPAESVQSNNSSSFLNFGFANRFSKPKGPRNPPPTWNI
Test: inhibitors of LYP phosphatase, biochemical, fluorescence intensity, uHTS (AID 1779);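 further: plate controls were vehicle with enzyme for no effect and no enzyme for full effect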
Details: recombinant LYP phosphatase, at 11.5 µM, hits give high values

| SMILES | inhibition |
| --- | --- |
| Cc1c([N+](=O)[O-])cc(C(=O)NCc2ccc(F)cc2)cc1[N+](=O)[O-] | -4.5% |
| Cc1ccc(C(=O)O)cc1NC(=O)c1ccc2c(c1)C(=O)N(c1ccc([N+](=O)[O-])cc1)C2=O | 50.3% (active) |
| O=C(N=C1c2ccccc2CN1c1cccc(Cl)c1)c1cccnc1 | -6.2% |
| O=C(CN1C(=O)c2ccccc2C1=O)N1CCN=C1c1ccccc1 | -8.9% |
| CC(=O)Nn1c(COc2ccccc2C)nc2ccccc2c1=O | -4.5% |
| O=C(O)c1ccc(NC(=S)NC(=O)c2ccc(-c3ccc(Br)cc3)o2)cc1 | 86.9% (active) |
| Cn1cc(Cl)c(C(=O)Nc2cnn(Cc3ccc(F)cc3)c2)n1 | -1.2% |
| CCOC(=O)C1CCN(S(=O)(=O)c2cc(Cl)c(C)cc2OC)CC1 | 0% |
| COc1ccc(OCC(=O)Nc2ccccc2OC(F)F)cc1 | -1.4% |
| CC(C)CCNC(=O)c1ccc2c(SCC(=O)O)c3c(nc2c1)CCC3 | -1.8% |
| Cc1ccc(N2CCN(CCCCN3C(=O)C4CCCN4C3=O)CC2)cc1 (configuration not stated) | 62.7% (active) |
| O=C(NCc1ccccc1)C(c1ccccc1F)N(CC1CCCO1)C(=O)c1ccccn1 (configuration not stated) | -7.1% |
| COc1ccc(Cc2nnc(NC(=O)c3ccccc3F)s2)cc1 | -0.8% |
| CCOc1ccc(NC(=O)CN(c2ccc(C)cc2)S(=O)(=O)c2c(C)nn(C)c2C)cc1 | -8.4% |
| CCOC(=O)c1cnc2c(C)c(C)ccc2c1NCCN1CCOCC1 | -7.3% |
| COc1ccc(C(=O)Nc2ccc(Cl)cc2C(=O)NCc2ccco2)cc1OC | 0.7% |
| CCC1CCCCN1CCCNC(=O)c1ccc(CS(=O)(=O)Cc2ccc(Cl)cc2)o1 (configuration not stated) | -7.2% |
| COC(=O)CNC(=O)c1ccc(C)s1 | -7.8% |
| OCCC1CN(Cc2cccn2-c2ncccn2)CCN1C1CCCC1 (configuration not stated) | -9.8% |
| CCOC(=O)c1c(NC(=O)COc2ncnc3ccccc23)sc(C)c1C | 3.4% |
| Nc1nc(NCCN2CCOCC2)nc(NCc2ccccc2)c1[N+](=O)[O-] | -6% |

| SMILES | inhibition |
| --- | --- |
| CCOc1ccccc1-c1cc(C(=O)N/N=C/c2ccc(O)c(OC)c2)c2ccccc2n1 | 64.5% (active) |
| CCC(C)n1c(C)nc2c(c1=O)c1nc3ccccc3nc1n2CCC1=CCCCC1 (configuration not stated) | 7.5% |
| Cc1ccc(N=Nc2c(O)n(CN3CCOCC3)c3ccccc23)cc1 | 72% (active) |
| CN(C)CCCNc1nc(-c2ccccc2)nc2ccccc12 | -1.4% |
| N/C(=N\N=C\c1ccco1)SC1CC(=O)N(c2ccccc2)C1=O (configuration not stated) | -2.9% |
| Cc1ccccc1OCC(=O)N/N=C/c1ccco1 | -3.4% |
| CC(=O)Nc1ccc(NC(=O)C2C3C=CC(C3)C2C(=O)O)cc1 (configuration not stated) | -6.4% |
| CCCN1C(=O)C2(C(C(=O)c3ccc(C)o3)=C(O)C(=O)N2CCCOC)c2ccccc21 (configuration not stated) | 3.3% |
| Cc1cccc(NC(=S)N=Nc2c(O)n(CN3CCOCC3)c3ccccc23)c1C | -4.1% |
| COCCn1nnnc1C(c1cccc(C(F)(F)F)c1)N1CCOCC1 (configuration not stated) | -7% |
| Cc1cccc(OCC(O)CN2CCOCC2)c1 (configuration not stated) | -8.2% |
| CN1CCN(C(=O)c2cc3cc(F)ccc3[nH]2)CC1 | -9.9% |
| O=C(NCc1ccco1)c1ccc2ccccc2n1 | 56.3% (active) |
| CCn1cc(CNC(=O)c2cc([N+](=O)[O-])c(C)c([N+](=O)[O-])c2)cn1 | 55.6% (active) |
| CCCCOc1ccc(N(CC(=O)NC(C)C)C(=O)CCC(=O)Nc2ccccn2)cc1 | -3.4% |
| O=C(COC(=O)c1cc(-c2cccs2)nn1-c1ccccc1)Nc1ccc(Cl)c([N+](=O)[O-])c1 | 2% |
| CC(=O)c1ccc(-n2c(CCC(=O)O)ccc2-c2ccc(C)cc2)cc1 | -5.2% |
| CCOC(=O)c1ccc(NC(=S)Nc2ccccc2)cc1 | -5.5% |
| CC(=O)Nc1ccc(SCC(=O)Nc2ccc(Cl)cn2)cc1 | 77.1% (active) |
| COc1ccc(C2=NN(C(=O)CCC(=O)O)C(c3ccc(OC)c(OC)c3)C2)cc1 (configuration not stated) | -7.5% |
| O=C(O)C1CCC(N2C(=O)c3c(Cl)c(Cl)c(Cl)c(Cl)c3C2=O)CC1 (configuration not stated) | 94.2% (active) |

| SMILES | inhibition |
| --- | --- |
| CCOC(=O)c1ccc(N2C(=O)C3C(/C=C/c4ccccc4)OC4(C(=O)c5ccccc5C4=O)C3C2=O)cc1 (configuration not stated) | 7.3% |
| CCOc1cc(/C=C(\C#N)C(=O)Nc2cccc(C(=O)O)c2)ccc1OCc1ccccc1Cl | -2.4% |
| COc1ccc2[nH]c(C)c(CCNC(=S)Nc3cc(C)ccc3C)c2c1 | 83.2% (active) |
| Cc1ccc(CN(CC(=O)NC(C)(C)C)C(=O)CNC(=O)c2cccs2)cc1 | -5.3% |
| Cc1c(C)n(C(=O)CN2CCN(c3ccccn3)CC2)c2ccccc12 | 5.2% |
| COCCNC(=O)C(c1ccco1)N(Cc1ccc(OC)cc1)C(=O)Cn1nnc2ccccc21 (configuration not stated) | 10.9% |
| O=C(c1c(F)cccc1F)N1CCC(O)(c2cccnc2)CC1 | -8.4% |
| CCN(CC)CCNC(=O)Cc1nn(CC)c(=O)c2ccccc12 | -9.1% |
| Cc1c(C(=O)NNC(=S)NCc2ccc(Cl)cc2)oc2ccccc12 | -1.3% |
| CCCCOc1ccc(CN2CCCCC2)cc1 | 67.8% (active) |
| O=C(O)c1ccc(-n2cccc2/C=C2/NC(=O)N(c3cccc(Cl)c3)C2=O)cc1 | 6.2% |
| O=C1C2C(C(=O)N1/N=C/c1ccc([N+](=O)[O-])o1)C1C=CC2C12CC2 (configuration not stated) | -11.3% |
| Cc1ccc(OCc2cc(C(=O)NC3CCOC3)no2)cc1C (configuration not stated) | -2.1% |
| Cc1cccc(-n2ccc(=O)c(C(=O)Nc3ccc(S(=O)(=O)Nc4onc(C)c4C)cc3)n2)c1 | -7.6% |
| CCc1nc(CNC(=O)c2cc(OC)c(OC)c(OC)c2)no1 | -4.2% |
| COc1ccc(-c2sc3ccccc3c2C#CC2(O)CCCCC2)cc1 | -5% |
| CCOc1ccc(C(=O)Nc2ccc(Cl)cn2)cc1Cl | 80.4% (active) |
| CCC(=O)Nc1ccc2nc3c(=O)[nH]c(=S)[nH]c3nc2c1 | -5.4% |
| O=C(Nc1ccccc1C(=O)NCc1ccccc1)c1ccccc1Br | -1.2% |
| CN(C)/C=N/NC(=O)c1ccccc1 | -9.5% |
